PKA-R2B activ: activates the human PKA-R2B holoenzyme complex. P22694+P31323. PKA-R2B holoenzyme dissociation, Cy5-IP20 fluorescence polarization; R2B truncated from residue 108, S112A mutant; 0% DMSO only, 100% 113 µM cGMP. activation, % at 11.4 µM. 340,000 tested, 0.079% active;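 active = activation above a cutoff set at the mean over all compounds plus 3 SD, cut at about 18% in these data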;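 note: higher means more holoenzyme dissociation and a rise in polarization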
PolyA inhibitor: inhibitors of polyadenylation in S. cerevisiae | activity score, % at 12 µM | 300,000 tested, 0.02% active | AID 1875 | S. cerevisiae SKY197-pL101 polyadenylation reporter, beta-gal luminescence; efflux-impaired pdr1/pdr3 knockout yeast; score 100 = 6 SD above DMSO;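 active = lowest replicate activity score at least 50, where 100 means six control SD above control mean; inconclusive = lowest score under 50 but half or more replicates reach 50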;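 note: yeast exposed to compound for 9 h at 30 °C; higher score means more reporter readthrough which indicates perturbed polyadenylation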
PKA-R1A activ: activates the PKA-R1A holoenzyme complex. 340,000 tested, 0.083% active. PKA-R1A dissociation, Cy5-IP20 fluorescence polarization; scaled: DMSO 0%, 113 µM cGMP 100%. P00514+P68181. activation, % at 11.4 µM;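 active = percent activation above the mean of all tested compounds plus 3 SD, cut at about 19% in these data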;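 note: higher means more PKAc released from R1A so a rise in polarization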
Neddylation inh: blocks human cullin neddylation; AID 651699; 360,000 tested, 0.58% active; TR-FRET cullin neddylation, biochemical; P61081+Q13564; calls only at 25 µM; in the data active = inhibition above about 36%
Target sequence (P61081 whole entry, looked up): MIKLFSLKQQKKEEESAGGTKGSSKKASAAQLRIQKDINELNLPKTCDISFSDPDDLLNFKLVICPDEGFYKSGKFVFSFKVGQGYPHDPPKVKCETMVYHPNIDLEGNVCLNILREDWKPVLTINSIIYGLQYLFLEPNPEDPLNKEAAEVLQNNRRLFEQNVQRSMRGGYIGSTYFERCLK
Target sequence (Q13564 whole entry, looked up): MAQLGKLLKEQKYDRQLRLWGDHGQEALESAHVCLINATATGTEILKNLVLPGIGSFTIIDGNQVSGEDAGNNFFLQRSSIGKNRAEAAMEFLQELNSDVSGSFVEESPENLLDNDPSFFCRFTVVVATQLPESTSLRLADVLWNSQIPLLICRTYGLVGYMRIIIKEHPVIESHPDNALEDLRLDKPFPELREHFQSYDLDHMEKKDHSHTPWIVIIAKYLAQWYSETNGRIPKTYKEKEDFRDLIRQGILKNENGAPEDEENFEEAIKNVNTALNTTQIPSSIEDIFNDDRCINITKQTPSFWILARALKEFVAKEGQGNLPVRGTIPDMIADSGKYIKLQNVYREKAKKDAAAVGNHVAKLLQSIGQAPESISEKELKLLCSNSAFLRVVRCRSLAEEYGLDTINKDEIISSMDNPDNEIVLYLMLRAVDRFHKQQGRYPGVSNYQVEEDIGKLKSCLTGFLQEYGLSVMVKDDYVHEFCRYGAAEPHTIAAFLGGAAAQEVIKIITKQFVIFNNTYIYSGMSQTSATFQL
Neddyl inh conf: confirmation of human cullin neddylation inhibitors; shares compounds with Neddylation inh; TR-FRET cullin neddylation biochemical assay; calls only at 25 µM; 1,800 tested, 13% active; AID 652217; in the data active = inhibition above about 40%;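 note: neddylation substrate is the cullin 1 ring ligase complex with SKP2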
Active calls of the source: *. Compounds with a hit are over-represented: about 0.72% of the library has one in this group of screens.

How did COc1ccc(C2C(C#N)=C(N)Oc3cc(O)ccc32)cc1Cl (stereo not given) do in these assays?
PKA-R2B activ: -1; PolyA inhibitor: -11; PKA-R1A activ: -8; Neddylation inh: active; Neddyl inh conf: inactive

Results for O=C(CSc1cccc2cccnc12)Nc1cc(C(=O)O)cc(C(=O)O)c1 ?
PKA-R2B activ: 8; PolyA inhibitor: 20; PKA-R1A activ: -7; Neddylation inh: active; Neddyl inh conf: active

How did CC(C)N(C(=O)CSc1nnc(C2CC2)n1C1CC1)c1ccccc1 do in these assays?
PKA-R2B activ: -3; PKA-R1A activ: 0; Neddylation inh: inactive

What do the screens show for `COc1ccccc1N(C(=O)c1snc(C(N)=O)c1N)C(C(=O)NC1CCCC1)c1ccc(N(C)C)cc1` (stereo not given)?
PKA-R2B activ: -4; PolyA inhibitor: 3; PKA-R1A activ: -4; Neddylation inh: inactive

How did Nc1ncnc2c1ncn2C1OC(COP(=O)(O)O)C(O)C1O (stereo not given) do in these assays?
PKA-R2B activ: 0; PolyA inhibitor: 18; PKA-R1A activ: 2; Neddylation inh: active; Neddyl inh conf: active

What do the screens show for `Cc1nc2ccc(-c3nc4ccccc4[nH]3)cc2[nH]1`?
PKA-R2B activ: -8; PKA-R1A activ: 1; Neddylation inh: active; Neddyl inh conf: inactive

What do the screens show for `COc1cccc(/C=C/C(=O)OCC(=O)NCC2CCCCC2)c1OC`?
PKA-R2B activ: -9; PKA-R1A activ: 1; Neddylation inh: active; Neddyl inh conf: inactive

What do the screens show for `Cc1nnc2sc(-c3ccc(NC(=O)CSc4ccc(Cl)cc4)cc3)nn12`?
PKA-R2B activ: -8; PolyA inhibitor: -3; PKA-R1A activ: -4; Neddylation inh: inactive

How did CCSC1=C(C#N)C2(CCCCC2)C2=C(CC(C)(C)CC2=O)N1 do in these assays?
PKA-R2B activ: 10; PolyA inhibitor: 7; PKA-R1A activ: -6; Neddylation inh: active; Neddyl inh conf: inactive

How did O=C(COC(=O)/C=C/c1cccs1)NC(=O)Cc1ccccc1 do in these assays?
PKA-R2B activ: -3; PolyA inhibitor: 2; PKA-R1A activ: 6; Neddylation inh: inactive

Results for Cc1ccc(-c2c(C(=O)N/N=C/c3ccc4c(c3)OCO4)nnn2-c2nonc2N)cc1 ?
PKA-R2B activ: 7; PolyA inhibitor: 14; PKA-R1A activ: -5; Neddylation inh: active

Results for Cc1ccc2c(c1)c1c3n2CCN(C(=O)C2CC2)C3CCC1 (stereo not given) ?
PKA-R2B activ: -2; PolyA inhibitor: 12; PKA-R1A activ: 2; Neddylation inh: active; Neddyl inh conf: inactive

How did CCc1nonc1NC(=O)c1oc2ccc(F)cc2c1C do in these assays?
PKA-R2B activ: -3; PolyA inhibitor: 19; PKA-R1A activ: 6; Neddylation inh: inactive

How did Cc1cc2nc(-c3nnnn3-c3c(C)cccc3C)c(=O)[nH]c2cc1C do in these assays?
Neddylation inh: active; Neddyl inh conf: inactive

What do the screens show for `CCCCN(CCCC)C1=Nc2ccccc2N/C1=C(/C#N)C(=O)OCC`?
PKA-R2B activ: -14; PolyA inhibitor: -15; PKA-R1A activ: 3; Neddylation inh: active; Neddyl inh conf: inactive

Results for Nc1nc2ccccc2n1C(=O)c1ccccc1 ?
PKA-R2B activ: -8; PolyA inhibitor: -4; PKA-R1A activ: 3; Neddylation inh: active

Results for CCN(CC(=O)Nc1cc(Cl)ccc1C)C(=O)CSCc1c(C)noc1C ?
PKA-R2B activ: 4; PolyA inhibitor: 8; PKA-R1A activ: 3; Neddylation inh: inactive

How did Cc1nc(N2CCN(C(=O)c3ccco3)CC2)c(C#N)c2c1CCCC2 do in these assays?
PKA-R2B activ: 6; PolyA inhibitor: -13; PKA-R1A activ: 4; Neddylation inh: active; Neddyl inh conf: inactive

How did Cc1ccc2nc3ccc(N4CCCCCCC4)nn3c(=O)c2c1 do in these assays?
PKA-R2B activ: 4; PolyA inhibitor: 6; PKA-R1A activ: -2; Neddylation inh: active; Neddyl inh conf: inactive

How did CCN(CC)CCCN(Cc1cc2cc3c(cc2[nH]c1=O)OCO3)C(=S)NCc1ccco1 do in these assays?
PKA-R2B activ: 3; PolyA inhibitor: 7; PKA-R1A activ: 3; Neddylation inh: active; Neddyl inh conf: inactive

How did COc1ccc(-c2cc(C(=O)N3CCN(c4ccccc4O)CC3)c3ccccc3n2)cc1OC do in these assays?
PKA-R2B activ: -10; PolyA inhibitor: -7; PKA-R1A activ: -8; Neddylation inh: active; Neddyl inh conf: active

What do the screens show for `CCOc1cc(/C=C2\N=C(SC(C)C(N)=O)N(c3ccc(OC(F)F)cc3)C2=O)ccc1O` (stereo not given)?
PKA-R2B activ: 2; PolyA inhibitor: 157*; PKA-R1A activ: -5; Neddylation inh: inactive

How did CCOC(=O)c1cnn2c(N)c(C#N)cnc12 do in these assays?
PKA-R2B activ: -3; PolyA inhibitor: -1; PKA-R1A activ: 2; Neddylation inh: active; Neddyl inh conf: inactive

How did COc1cc(-c2cc(C(=O)N3CCN(c4ccccn4)CC3)c3ccccc3n2)cc(OC)c1OC do in these assays?
PKA-R2B activ: -12; PolyA inhibitor: 8; PKA-R1A activ: -12; Neddylation inh: active; Neddyl inh conf: inactive

How did O=C(COc1ccc2c3c(c(=O)oc2c1)CCCC3)NCCCN1CCOCC1 do in these assays?
PKA-R2B activ: 0; PolyA inhibitor: 3; PKA-R1A activ: -3; Neddylation inh: active; Neddyl inh conf: inactive

Results for Cc1occc1C(=O)N/N=C/C=C/c1ccccc1 ?
PKA-R2B activ: -1; PolyA inhibitor: 19; PKA-R1A activ: -4; Neddylation inh: inactive

What do the screens show for `CCC1CCCCN1CCCNC(=O)c1cc2c(=O)[nH]c3ccccc3c2n1C` (stereo not given)?
PKA-R2B activ: 2; PolyA inhibitor: -3; PKA-R1A activ: -3; Neddylation inh: active; Neddyl inh conf: inactive

Results for c1ccc(CNc2c(C3CCNCC3)nc3scc(-c4ccccc4)n23)cc1 ?
Neddylation inh: inactive

How did NC(=O)CSc1nc2ccccc2n1-c1ccccc1 do in these assays?
PKA-R2B activ: -5; PolyA inhibitor: 13; PKA-R1A activ: -19; Neddylation inh: inactive

What do the screens show for `COc1ccccc1-c1sc2cc3c(cc2c1C#Cc1cncn1C)OCO3`?
PKA-R2B activ: -10; PKA-R1A activ: -9; Neddylation inh: active; Neddyl inh conf: active

How did COc1ccc(-c2nn(-c3ccccc3)cc2C2CC(c3cccs3)=NN2C(=O)CCCC(=O)O)cc1 (stereo not given) do in these assays?
PKA-R2B activ: -3; PolyA inhibitor: 4; PKA-R1A activ: -10; Neddylation inh: active; Neddyl inh conf: inactive

How did COc1cccc(/C=C/C(=O)c2ccc3c(c2)OCCO3)c1OC do in these assays?
PKA-R2B activ: -4; PolyA inhibitor: -8; PKA-R1A activ: 2; Neddylation inh: inactive

How did O=C(N/N=C/c1ccccc1C(=O)O)c1ccc(COc2cccc3cccnc23)cc1 do in these assays?
PKA-R2B activ: -4; PolyA inhibitor: -10; PKA-R1A activ: -11; Neddylation inh: inactive

What do the screens show for `COc1ccccc1NC(=O)c1cc(C(=O)Nc2ccccc2OC)cc([N+](=O)[O-])c1`?
PKA-R2B activ: 1; PolyA inhibitor: -2; PKA-R1A activ: 5; Neddylation inh: inactive

Results for CCCOc1ccc(-c2nn(-c3ccccc3)cc2/C=C2\SC(N)=NC2=O)cc1 ?
PKA-R2B activ: 3; PolyA inhibitor: 4; PKA-R1A activ: 2

Assay outcomes as filed in PubChem.
